PubChem BioAssay AID1159580 (chemical genetic matrix, 2015)
The whole screen tested about 5,500 compounds, of which about 2,000 (36%) were called active. Roughly 18% stayed inconclusive and do not appear here. No stated cut-off is given here; in the data, active means normalized growth mostly below about 0.91 (no sharp cut-off); inconclusive means no clear call, values can overlap the other calls; inactive means mostly above about 0.92. The list shows a part of the results.

Assay: chemical genetic growth profiling, strain panel (AID 1159580);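 further: tested at 20 µM; growth read once vehicle control cultures reached saturation at 30 °C; 1 = growth at the plate median or of vehicle wells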
Details: S. cerevisiae deletion strains, growth OD

Measured: normalized growth

CC(C(=O)O)c1ccc(CC2CCCC2=O)cc1 (stereo not drawn)
inactive: locus YAL013W, strain DEP1, stronger effect = lower value 0.985 | locus YAL040C, strain CLN3, stronger effect = lower value 0.995 | locus YCL061C, strain MRC1 (second series), stronger effect = lower value 1 | locus YDR363W, strain ESC2, stronger effect = lower value 1 | locus YER002W, strain NOP16, stronger effect = lower value 0.988 | locus YGR078C, strain PAC10, stronger effect = lower value 1.02 | locus YGR229C, strain SMI1, stronger effect = lower value 1.01 | locus YJR075W, strain HOC1, stronger effect = lower value 1.01 | locus YMR263W, strain SAP30, stronger effect = lower value 1 | locus YMR307W, strain GAS1, stronger effect = lower value 0.999 | locus YNL128W, strain TEP1, stronger effect = lower value 0.976 | locus YNL175C, strain NOP13, stronger effect = lower value 1.01 | locus YNL197C, strain WHI3, stronger effect = lower value 1.02 | locus YNL224C, strain SQS1, stronger effect = lower value 0.979 | locus YNL322C, strain KRE1, stronger effect = lower value 1.01 | locus YOR083W, strain WHI5 (second series), stronger effect = lower value 0.981 | locus YPL055C, strain LGE1, stronger effect = lower value 0.974 | locus YPL241C, strain CIN2, stronger effect = lower value 1.01
